We go through 16 compounds from PubChem BioAssay (NCATS).

Molecules are shown by their SMILES. Records with an inconclusive call do not appear. Values without a mark were called inactive. The source made the active and inactive calls. Calls follow the shape of the dose curve; as a rule, active = well fitted curve in the direction sought with a large enough effect; inconclusive = small, poorly fitted or top-dose-only effect, or another doubt; inactive = no such curve, though single readings can be large; an effect the other way counts as inactive or inconclusive. Non-standard residues stand in square brackets, D forms with d. Residues, ends and D or L forms follow the SMILES beside them. *: point of attachment. Nva = CCC[C@H](N)C(=O)O; Cbz = O=C(OCc1ccccc1)*

Test [1] addresses Glutathione peroxidase 1 (Homo sapiens) (UniProt P07203). Briefly: Primary qHTS Assay for Inhibitors of Recombinant Selenoprotein Glutathione Peroxidase 1 (GPX1) (AID 1845191). Also: nearly all actives have a fitted effect of over 65% in size. Also: potency is read from the fitted curve at half-maximal effect. The method, boiled down: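 Recombinant GPX1 (10 nM final) was preincubated with compound for 30 min at room temperature, then reacted with 1 mM GSH, 0.5 mM CHP, 0.5 mM NADPH and 100 nM glutathione reductase; NADPH fluorescence (340/450 nm) was read at 0 and 15 min.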

Test [2] deals with Phospholipid hydroperoxide glutathione peroxidase GPX4 (Homo sapiens) (UniProt P36969). As to the kind of experiment: Primary qHTS Assay for Inhibitors of Recombinant Selenoprotein Glutathione Peroxidase 4 (GPX4) (AID 1845192). Also: nearly all actives have a fitted effect of over 65% in size. As to activity change, negative = inhibition: series mostly up to about 50 µM; % is scaled to controls: 0 for no effect and ±100 for the full control effect. In a few lines:
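GR-coupled readout: 100 nM GR, 1 mM GSH, 0.5 mM NADPH; NADPH fluorescence (ex 340/em 450 nm) read at t=0 and after 15 min RT. GPX4 200 nM, preincubated 30 min with compound; substrate 0.5 mM CHP.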
On the technique in general: Quantitative high-throughput screening tests each substance at several concentrations.

The nature of test [3]: Quantitative High-Throughput drug screen in 47 multiple myeloma cell lines against the NCATS MIPE library collection: FR4_PLB cell viability assay (AID 1918924; also: nearly all actives have a fitted effect of over 35% in size; also: potency is read from the fitted curve at half-maximal effect). In a few lines:
(§1)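 Viability readout: CellTiter-Glo luminescence following 5 min room-temperature incubation with reagent. Prior exposure: 48 h, 37C, humidified 5% CO2, 500 cells per well.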

Test [4] in a line: Quantitative High-Throughput drug screen in 47 multiple myeloma cell lines against the NCATS MIPE library collection: Delta47_JCRB cell viability assay (AID 1918925; also: nearly all actives have a fitted effect of over 45% in size; also: potency is read from the fitted curve at half-maximal effect). The method, boiled down: (§2)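 CellTiter-Glo ATP luminescence gave viability after 48 h compound treatment at 37C of 500 multiple myeloma cells per well. Normalisation used DMSO-only wells as 100% and media-only wells as 0% viability; primary qHTS of approved and investigational drugs.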

The nature of test [5]: Quantitative High-Throughput drug screen in 47 multiple myeloma cell lines against the NCATS MIPE library collection: EJM_DSMZ cell viability assay (AID 1918926; also: nearly all actives have a fitted effect of over 30% in size; also: potency is read from the fitted curve at half-maximal effect). The method, boiled down: as §2
Test [6] in a line: Quantitative High-Throughput drug screen in 47 multiple myeloma cell lines against the NCATS MIPE library collection: ARP1_JJKsccF8 cell viability assay (AID 1918928; also: nearly all actives have a fitted effect of over 40% in size; also: potency is read from the fitted curve at half-maximal effect). The method, boiled down: (§3)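 Here, 48 h treatment with MIPE 4.0 agents at 37 °C preceded an ATP luminescence read. Plating density was 500 cells per well.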
A short description of test [7]: Quantitative High-Throughput drug screen in 47 multiple myeloma cell lines against the NCATS MIPE library collection: ARD_JJKsccE7 cell viability assay (AID 1918929; also: potency is read from the fitted curve at half-maximal effect). In a few lines: as §2
Test [8] can be described thus: Quantitative High-Throughput drug screen in 47 multiple myeloma cell lines against the NCATS MIPE library collection: Karpas620_DSMZ cell viability assay (AID 1918959). Also: nearly all actives have a fitted effect of over 30% in size. Also: potency is read from the fitted curve at half-maximal effect. The method, boiled down: as §1
A short description of test [9]: Quantitative High-Throughput drug screen in 47 multiple myeloma cell lines against the NCATS MIPE library collection: KMM1_JCRB cell viability assay (AID 1918960). Also: nearly all actives have a fitted effect of over 30% in size. Also: potency is read from the fitted curve at half-maximal effect. The method, boiled down:
as §3

A short description of test [10]: Quantitative High-Throughput drug screen in 47 multiple myeloma cell lines against the NCATS MIPE library collection: AMO1_DSMZ cell viability assay (AID 1918927; also: nearly all actives have a fitted effect of over 30% in size; also: potency is read from the fitted curve at half-maximal effect). The method, boiled down:
as §2

Sequence of Glutathione peroxidase 1 (Homo sapiens) (P07203 whole entry, looked up): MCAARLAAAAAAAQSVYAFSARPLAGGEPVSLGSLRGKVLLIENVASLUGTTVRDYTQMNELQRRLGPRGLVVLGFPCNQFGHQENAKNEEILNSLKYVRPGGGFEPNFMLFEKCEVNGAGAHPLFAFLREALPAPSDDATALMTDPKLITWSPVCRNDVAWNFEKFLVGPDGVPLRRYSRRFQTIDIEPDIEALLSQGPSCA
Sequence of Phospholipid hydroperoxide glutathione peroxidase GPX4 (Homo sapiens) (P36969 whole entry, looked up): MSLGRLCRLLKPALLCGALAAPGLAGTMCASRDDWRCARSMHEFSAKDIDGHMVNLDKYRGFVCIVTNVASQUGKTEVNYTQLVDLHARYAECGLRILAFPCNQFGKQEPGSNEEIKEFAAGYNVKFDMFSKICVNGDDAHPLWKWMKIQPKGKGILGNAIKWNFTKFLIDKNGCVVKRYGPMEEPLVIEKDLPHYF

With `CC(=O)O[C@H]1C[C@@H]2CC[C@H]3[C@H]4C[C@H]([N+]5(C)CCCCC5)[C@@H](OC(C)=O)[C@@]4(C)CC[C@@H]3[C@@]2(C)C[C@H]1[N+]1(C)CCCCC1`, the Potency result in test [1], in test [2], in test [3], in [4], in [5] and in test [6] was “inactive” throughout. The Potency result in test [7], in test [8] and in test [9] was “inactive” throughout.
Take `N#Cc1cc(NC(=O)Nc2nnc(-c3ccncc3)s2)ccc1-c1cn[nH]c1`: the Potency entry in test [1], in test [2], in test [3], in test [4], in [5] and in [10] was “inactive” each time. The Potency entry in test [7], in test [8] and in test [9] was “inactive” throughout.
As to `NC(=O)N1CCC(CC(=O)N2CCC([C@H]3c4ncc(Br)cc4CCc4cc(Cl)cc(Br)c43)CC2)CC1`, the Potency result in [1] and in [2] was “inactive” in each case. Further, the Potency in test [3] was 20900 nM (active); in test [4] it was 8330 nM (active); in test [5], 20900 nM (active); in test [10], 7430 nM (active); in test [6], 13200 nM (active); in [7], 2090 nM (active). For the same compound, the values for the Potency in test [8] and in test [9] were 14800 nM (active) and 18700 nM (active), respectively.
For `C=C(C)[C@@H]1CC[C@]2(C)CC[C@]3(C)[C@H](CC[C@@H]4[C@@]5(C)CC[C@H](O)C(C)(C)[C@H]5CC[C@]43C)[C@@H]12`, the Potency entry in test [1], in test [2], in test [3], in test [4], in test [5] and in [10] was “inactive” throughout. For the same compound, the Potency entry in test [8] and in test [9] was “inactive” throughout.
With `O=C(c1ccc(F)cc1)N1CCC[C@H](c2nc(-c3ccc(F)cc3)no2)C1`, the Potency entry in test [1], in test [2], in test [3], in test [4], in test [5] and in [10] was “inactive” throughout. Further, the Potency entry in test [6], in [7], in test [8] and in test [9] was “inactive” throughout.
For the compound `COc1cccc2c1C(=O)c1c(O)c3c(c(O)c1C2=O)C[C@@](O)(C(=O)CO)C[C@@H]3O[C@H]1C[C@H](N)[C@@H](O)[C@H](C)O1`, the Potency entry in [1] and in [2] was “inactive” in each case. For the same compound, the Potency in [3] is 743 nM (active); in [4] it was 209 nM (active); in test [5] it was 590 nM (active); in test [10], 1180 nM (active); in test [6], 469 nM (active); in [7], 2640 nM (active). The results for the Potency in test [8] and in test [9] were 2350 nM (active) and 2090 nM (active), respectively.
As to `Cn1cc(CNCC2CCN(c3ncc(C(=O)NO)cn3)CC2)c2ccccc21`, the Potency result in test [1] and in [2] was “inactive” each time. In addition, the Potency in test [3] was 26.4 nM (active); in test [4] it was 74.3 nM (active); in test [5], 52.6 nM (active); in [10], 52.6 nM (active); in [6] it was 16.6 nM (active); in test [7] it was 52.6 nM (active). Also, the results for the Potency in test [8] and in test [9] were 105 nM (active) and 41.8 nM (active), respectively.
With `CCC[C@@H](C=O)NC(=O)[C@H](CC(C)C)NC(=O)[C@H](CC(C)C)NC(=O)OCc1ccccc1` (Cbz-Leu-Leu-[Nva]-aldehyde), the Potency result in test [1] and in test [2] was “inactive” throughout. The Potency in [3] is 833 nM (active); in test [4], 332 nM (active); in test [5], 1480 nM (active); in [10], 296 nM (active); in test [7], 332 nM (active); in [8], 332 nM (active). In addition, the Potency in [9] is 235 nM (active).
`NC(=O)Nc1sc(-c2ccc(F)cc2)cc1C(N)=O`: the Potency entry in test [1] and in test [2] was “inactive” each time. In addition, the Potency in [3] is 2350 nM (active); in [4], 187 nM (active); in [5] it was 1870 nM (active); in [10], 132 nM (active); in [6], 2960 nM (active); in [7] it was 296 nM (active). Moreover, the Potency was 1480 nM (active) in [8] and 209 nM (active) in [9].
For the compound `CCN(C(=O)c1c(O)c2c(Cl)cccc2n(C)c1=O)c1ccccc1`, the Potency entry in test [1], in test [2], in test [3], in test [4] and in [5] was “inactive” throughout. Further, the Potency in test [8] is 16600 nM (active).
Consider `NC(=NCCCCCCN=C(N)N=C(N)Nc1ccc(Cl)cc1)N=C(N)Nc1ccc(Cl)cc1`, for which the Potency entry in test [1] and in test [2] was “inactive” each time. The Potency is 16600 nM (active) in [3]; 2640 nM (active) in test [4]; 2640 nM (active) in [5]; 23500 nM (active) in test [10]; 8330 nM (active) in [6]; 18700 nM (active) in test [8]. Also, the Potency in [9] is 18700 nM (active).
On to `Cc1cnc(NC(=O)Nc2cc(Br)c(C)cc2OC[C@@H]2CNCCO2)cn1`, for which the Potency result in [1] and in test [2] was “inactive” throughout. Further, the Potency in [3] was 590 nM (active); in [4] it was 5260 nM (active); in [5], 3720 nM (active); in test [6], 13200 nM (active); in [7], 1180 nM (active); in test [9] it was 743 nM (active).
`O=C1c2cccc(O)c2C(=O)c2c(O)cc(CO)cc21`: in [1], the Potency was 4090 nM (active). The Potency entry in test [2], in test [3], in [4], in test [5], in test [10] and in test [7] was “inactive” in each case. In addition, the Potency result in [8] and in test [9] was “inactive” in each case.
As to `C=CC(=O)N1CCc2ccc(-n3c(=O)ccc4cnc5ccc(-c6cnn(C)c6)cc5c43)cc21`, the Potency entry in test [1] and in test [2] was “inactive” throughout. Besides, the Potency in test [3] was 1660 nM (active); in [4] it was 935 nM (active); in test [5], 3720 nM (active); in test [10] it was 2960 nM (active); in test [6], 1050 nM (active); in test [7], 833 nM (active). The Potency in test [8] is 3720 nM (active); in test [9], 833 nM (active).
Take `Cn1cc(C[C@@H](N)C(=O)O)c2ccccc21`: in test [1], the outcome is “inactive [at 9.52 µM]”. The activity change, negative = inhibition in [2] is 0.696% [at 9.73 µM]. The Potency result in [3], in test [4], in [5], in [10], in [6] and in test [8] was “inactive” in each case. For the same compound, in [9], the Potency result was “inactive”.
Consider `CC(=O)SCC(Cc1ccccc1)C(=O)NCC(=O)OCc1ccccc1` (stereo not given), for which the Potency entry in [1] and in [2] was “inactive” each time. Moreover, the Potency is 18700 nM (active) in test [3]; 1050 nM (active) in test [4]; 14800 nM (active) in [5]; 3720 nM (active) in test [10]; 8330 nM (active) in test [7]; 1660 nM (active) in test [8]. Also, the Potency in [9] is 3320 nM (active).
